Only some compounds are listed: those with a hit (about 12% of all), similar ones and a draw of the others.
Sfp PPTase inh – blocks B. subtilis Sfp PPTase activity; Biochemical Sfp PPTase activity, qHTS; Potency, µM, actives largely listed as inhibitors; 310,000 tested, 3.5% active;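 note: the enzyme is Sfp with the accession as filed and its product quenches rhodamine fluorescence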
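Fluorescence-quenching assay with 15 nM Sfp, 5 uM rhodamine-CoA and 12.5 uM BHQ-2-labelled ybbR peptide in pH 7.6 Hepes/MgCl2 buffer. Enzyme was pre-incubated with compound for 15 min at room temperature. Rate was taken from the 30-min fluorescence change (525/598 nm).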
BAZ2B inh – BAZ2B (human) inhibition | Q9UIF8 | AlphaScreen BAZ2B-H3K14Ac peptide displacement | Potency, µM (top dose mostly 114 µM), usual class: inhibitors | 360,000 tested, 4.4% active; note: nearly all actives have a fitted effect of over 60% in size
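Compounds, titrated to a top concentration of 110 uM, were incubated 30 min at room temperature with preformed BAZ2B/acetyl-K14 H3 peptide complex (50 nM each). Proximity signal was measured by AlphaScreen after 20 min with beads.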
HP1b chromo inh – HP1-beta chromodomain-methylated histone interaction inhibition | P83916 | AlphaScreen HP1-beta / biotin-H3K9me3 peptide binding | Potency, µM (series often up to 114 µM), hits mostly inhibitors | 390,000 tested, 0.56% active | AID 540317; note: nearly all actives have a fitted effect of over 70% in size
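Compound inhibition of the preformed complex between 50 nM HP1-beta and 50 nM biotinylated H3K9me3 peptide was read by AlphaScreen. Buffer was PBS pH 7.4 with 0.01% Tween-20. Incubations ran 30 min at room temperature, with 10 ug/mL donor/acceptor beads.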
G9a block – G9a (human) methyltransferase inhibition; Q96KQ7; G9a H3K9 monomethylation, AlphaScreen, 2 h; Potency, µM (doses to about 102 µM), usual class: inhibitors; 350,000 tested, 8.8% active; AID 504332; note: nearly all actives have a fitted effect of over 75% in size
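Quantitative HTS format: methyltransferase activity on a biotin-tagged H3K9 peptide is measured by AlphaScreen, using a rabbit anti-monomethyl-H3K9 antibody with streptavidin donor and anti-IgG acceptor beads. Final levels are 20 nM enzyme, 500 nM peptide, 20 uM SAM; 2 h RT.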
PLK1 PBD block – blocks phosphopeptide binding to human PLK1 polo-box domain | P53350 | Potency, µM, hits mostly inhibitors | Plk1 PBD binding of FITC phosphopeptide, fluorescence polarization | AID 720504 | 360,000 tested, 2.8% active; note: series mostly up to about 57 µM; nearly all actives have a fitted effect of over 65% in size
JMJD2A Tudor – blocks the human JMJD2A Tudor domain | O75164 | AlphaScreen JMJD2A-Tudor / H3K4me3 peptide binding | Potency, µM (top dose mostly 114 µM), hits mostly inhibitors | 390,000 tested, 4.4% active | AID 504339; note: nearly all actives have a fitted effect of over 50% in size
Target sequence (O75164 whole entry, looked up, the tested form may be a part): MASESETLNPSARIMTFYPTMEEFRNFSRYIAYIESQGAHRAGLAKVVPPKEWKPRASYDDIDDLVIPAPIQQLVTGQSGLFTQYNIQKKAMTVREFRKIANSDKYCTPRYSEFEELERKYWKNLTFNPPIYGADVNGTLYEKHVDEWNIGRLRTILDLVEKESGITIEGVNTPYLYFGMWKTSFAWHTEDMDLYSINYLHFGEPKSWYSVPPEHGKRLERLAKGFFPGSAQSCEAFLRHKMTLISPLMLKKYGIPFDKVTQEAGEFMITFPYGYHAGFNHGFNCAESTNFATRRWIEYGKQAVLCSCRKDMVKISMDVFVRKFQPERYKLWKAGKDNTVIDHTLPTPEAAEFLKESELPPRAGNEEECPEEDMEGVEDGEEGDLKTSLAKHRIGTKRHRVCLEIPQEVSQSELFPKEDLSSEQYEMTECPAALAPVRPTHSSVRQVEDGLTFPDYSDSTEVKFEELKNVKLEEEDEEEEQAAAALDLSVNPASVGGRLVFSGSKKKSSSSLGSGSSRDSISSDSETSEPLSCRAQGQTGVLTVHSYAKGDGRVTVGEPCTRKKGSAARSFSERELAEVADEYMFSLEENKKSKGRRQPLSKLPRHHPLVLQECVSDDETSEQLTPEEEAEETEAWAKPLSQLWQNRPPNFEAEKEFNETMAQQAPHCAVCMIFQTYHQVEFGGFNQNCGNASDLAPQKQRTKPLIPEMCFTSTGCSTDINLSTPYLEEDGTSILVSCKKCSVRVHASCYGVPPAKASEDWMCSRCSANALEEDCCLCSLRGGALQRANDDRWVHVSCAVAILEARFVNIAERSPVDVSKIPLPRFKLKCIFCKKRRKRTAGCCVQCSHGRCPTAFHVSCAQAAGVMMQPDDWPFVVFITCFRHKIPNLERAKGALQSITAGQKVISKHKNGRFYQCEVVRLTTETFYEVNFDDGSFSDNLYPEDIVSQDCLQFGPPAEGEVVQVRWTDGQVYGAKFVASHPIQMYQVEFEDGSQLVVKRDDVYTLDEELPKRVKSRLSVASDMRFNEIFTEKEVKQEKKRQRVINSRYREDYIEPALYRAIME
Each line names hits and unclear results; the compound was inactive in the other large screens; ! = repeats disagree. Calls come from the whole dose curve; as a rule, active = well fitted curve in the direction sought with a large enough effect; inconclusive = small, poorly fitted or top-dose-only effect, or another doubt; inactive = no such curve, though single readings can be large; an effect the other way counts as inactive or inconclusive.

COc1ccc(-c2cc(-c3cccs3)c(C#N)c(SCC(=O)NCc3ccccc3)n2)cc1	none
Cc1ccc(-n2cc3c(-c4cccc(Br)c4)nnc(C)c3n2)cc1	none
O=C(NCCc1nc2ccccc2n1CCOc1cccc2ccccc12)C1CCCCC1	none (no result: Sfp PPTase inh, BAZ2B inh, G9a block, PLK1 PBD block)
C[n+]1cn(/N=C/c2ccccc2)c2ccccc21	G9a block 1.58µM, JMJD2A Tudor inconclusive
COc1ccc(C(C(=O)Nc2ccc(C(C)C)cc2)N(C)C(=O)c2ccc(=O)[nH]c2)cc1 (stereo not given)	PLK1 PBD block 26.7µM, JMJD2A Tudor 50.1µM
Cc1cc2cc(CNC(=O)c3ccc4c(c3)OCO4)ccc2[nH]1	BAZ2B inh inconclusive, G9a block 50µM
COc1cc(Cl)c(NS(=O)(=O)c2ccc3c(c2)CC(C)N3C(=O)C2CCC2)c(OC)c1 (stereo not given)	none (no result: Sfp PPTase inh, PLK1 PBD block)
CC(=O)NS(=O)(=O)c1cccnc1Nc1ccc(Cl)cc1	PLK1 PBD block 10.6µM
COc1ccc(NCc2cccn2-c2nnc(N3CCOCC3)s2)c(OC)c1	G9a block inconclusive (no result: Sfp PPTase inh, PLK1 PBD block)
COc1ccc(C(C(=O)NC2CCCC2)N(CCO)C(=O)Cn2nnc(-c3ccc(C)o3)n2)cc1OC (stereo not given)	G9a block 28µM
Cc1n[nH]c(=O)c2c(NC(=O)CSc3nnc(C4CC4)n3C)oc(C)c12	G9a block 40µM (no result: Sfp PPTase inh)
CN(C)CCCNCCCNC(=O)c1ccccn1	G9a block inconclusive
Cc1ccc(NC(=O)CN2C(=O)N/C(=C/c3ccccc3OCc3cccc(C(=O)O)c3)C2=O)cc1	Sfp PPTase inh 89µM, BAZ2B inh 18µM, HP1b chromo inh inconclusive, G9a block 45µM, PLK1 PBD block inconclusive, JMJD2A Tudor 28µM
COc1ccccc1NS(=O)(=O)c1cc(NC(=O)c2ccncc2)ccc1N1CCOCC1	Sfp PPTase inh 79.4µM, HP1b chromo inh inconclusive, G9a block inconclusive, PLK1 PBD block 13.4µM
COc1ccc(/C=C2\SC(=S)N(CCCC(=O)Nc3ccc(O)cc3)C2=O)cc1	none
COc1ccc(NC(=O)c2noc3c2CCC3)cc1	BAZ2B inh 45µM, HP1b chromo inh inconclusive, G9a block inconclusive, PLK1 PBD block inconclusive, JMJD2A Tudor 56µM
CCc1nnc(NC(=O)c2nc(S(=O)(=O)Cc3ccc(C)cc3)ncc2Cl)s1	BAZ2B inh inconclusive, G9a block 45µM!, PLK1 PBD block 24µM, JMJD2A Tudor 14µM!
Cn1cc(SCC(=O)N2CCOCC2)c2ccccc21	none
COC(=O)c1sc2nc(-c3ccccc3)nc(N3CCN(C)CC3)c2c1C	Sfp PPTase inh 50µM, BAZ2B inh inconclusive, G9a block inconclusive, JMJD2A Tudor inconclusive
CN(C(Cc1ccc(OS(=O)(=O)c2cccc3cnccc23)cc1)C(=O)N1CCN(c2ccccc2)CC1)S(=O)(=O)c1cccc2cnccc12 (stereo not given)	G9a block 16µM! (no result: BAZ2B inh, HP1b chromo inh, PLK1 PBD block, JMJD2A Tudor)
Cc1cccc(N2CCN(c3ccc(NC(=O)c4ccccc4)cc3C(=O)O)CC2C)c1 (stereo not given)	BAZ2B inh 79µM, G9a block inconclusive, JMJD2A Tudor 89µM (no result: Sfp PPTase inh, PLK1 PBD block)
CN(Cc1ccccc1)C(=O)c1ncn2c1C(=O)N(C)CC2	none (no result: Sfp PPTase inh, BAZ2B inh, HP1b chromo inh, G9a block, JMJD2A Tudor)
Cc1ccc(S(=O)(=O)N2CCN(Cc3ccccc3Cl)CC2)cc1	BAZ2B inh 45µM, HP1b chromo inh inconclusive, G9a block 1.3µM, JMJD2A Tudor 5µM (no result: Sfp PPTase inh, PLK1 PBD block)
Cc1cc(C)c2c(n1)nn1c(C)c(CCC(=O)NCc3ccccc3Cl)c(C)nc21	none (no result: Sfp PPTase inh, PLK1 PBD block)
CC(C)CCn1c(COc2ccccc2)n[nH]c1=S	G9a block 1.78µM
C/C(=N/NC(=O)C1CCCN1C(=O)c1ccc([N+](=O)[O-])cc1)c1ccc(Br)cc1 (stereo not given)	none
COc1cc(/C=N/Nc2nnc3c(n2)[nH]c2ccccc23)ccc1O	Sfp PPTase inh 56µM, G9a block inconclusive, JMJD2A Tudor inconclusive
CCC(C(=O)Nc1ccccc1C(=O)OC)n1c(C)c2cnn(-c3ccccc3)c(=O)c2c1C (stereo not given)	JMJD2A Tudor inconclusive (no result: Sfp PPTase inh, PLK1 PBD block)
CCOC(=O)c1scc(-c2ccc(C)cc2)c1S(=O)(=O)Nc1cccc(CC)c1	none (no result: Sfp PPTase inh, PLK1 PBD block)
COc1ccc(NC(=S)N(CCCN2CCC(C)CC2)Cc2cccs2)cc1Cl	Sfp PPTase inh 32µM, G9a block inconclusive, PLK1 PBD block 17µM
COc1ccccc1NC(=O)c1sc2nc(N3CCOCC3)c3c(c2c1N)CCCC3	none
N/C(=N\OS(=O)(=O)c1ccc(Cl)cc1)c1cccnc1	G9a block inconclusive
NCCCN(Cc1ccc(Cl)cc1)c1ccc(Br)cn1	none (no result: Sfp PPTase inh, BAZ2B inh, G9a block, PLK1 PBD block)
N#Cc1ncc(Cc2ccccc2)nc1C#N	BAZ2B inh inconclusive, G9a block 50µM
O=C(CCc1ccccc1)Nc1ccc(N2CCCCC2)cc1	G9a block 8.9µM
COCCNC(=S)N1CCN(c2nc(-c3ccc(Cl)cc3)cs2)CC1	G9a block inconclusive, PLK1 PBD block 24µM, JMJD2A Tudor 32µM
CN(CC1CCCO1)S(=O)(=O)c1ccc(C(=O)Nc2nc(-c3ccccn3)cs2)cc1 (stereo not given)	BAZ2B inh 28µM, JMJD2A Tudor 50µM
O=C(Nc1ccc(O)cc1C(=O)O)c1cccs1	G9a block inconclusive
CSc1nnc(NC(=O)c2nc(S(=O)(=O)Cc3cccc(C)c3)ncc2Cl)s1	G9a block 4.5µM, PLK1 PBD block inconclusive, JMJD2A Tudor inconclusive
COc1cc(CCc2ccccc2)c(C(=O)O)c(O)c1C/C=C(/C)CCC=C(C)C	PLK1 PBD block 24µM, JMJD2A Tudor 79µM (no result: Sfp PPTase inh, BAZ2B inh, G9a block)
NS(=O)(=O)c1ccc(N=NN2CCCCC2)cc1	G9a block inconclusive
CCCCCCCCCCC(C)(C)C(=O)Nc1c(OC)cc(OC)cc1OC	none (no result: BAZ2B inh, HP1b chromo inh, PLK1 PBD block, JMJD2A Tudor)
CC(C)C[C@H](NC(=O)[C@H](CC(C)C)NC(=O)[C@H](Cc1ccc(O)cc1)NC(=O)CNC(=O)[C@H](C)NC(=O)[C@H](CO)NC(=O)[C@H](CC(N)=O)NC(=O)[C@H](CC(C)C)NC(=O)[C@@H](NC(=O)[C@H](Cc1c[nH]c2ccccc12)NC(=O)CN)[C@@H](C)O)C(=O)NCC(=O)N1CCC[C@H]1C(=O)N1CCC[C@H]1C(=O)N1CCC[C@H]1C(=O)NCC(=O)N[C@@H](Cc1ccccc1)C(=O)N[C@@H](CO)C(=O)N1CCC[C@H]1C(=O)N[C@@H](Cc1ccccc1)C(=O)N[C@@H](CCCNC(=N)N)C(N)=O	none (no result: BAZ2B inh, HP1b chromo inh, G9a block, PLK1 PBD block, JMJD2A Tudor)
Oc1ccccc1/C=N/n1cnnc1	G9a block 50µM, JMJD2A Tudor 79µM
CCOc1ccccc1-c1cc(-c2n[nH]c(=S)n2CC)c2ccccc2n1	G9a block 10µM, JMJD2A Tudor 45µM
N#Cc1nc(NCC2CC2)nc(Nc2ccccc2)n1	none (no result: Sfp PPTase inh, BAZ2B inh, HP1b chromo inh, G9a block, PLK1 PBD block)
CCCC(c1nnnn1Cc1ccc(OC)cc1)N1CCC(C(N)=O)CC1 (stereo not given)	BAZ2B inh inconclusive, G9a block 71µM
O=C1C(Cl)=C(NC(=O)c2ccccc2)C(=O)C(Cl)=C1NC(=O)c1ccccc1	Sfp PPTase inh 0.89µM, BAZ2B inh inconclusive, HP1b chromo inh 3.5µM, G9a block 1.3µM, PLK1 PBD block 1.3µM, JMJD2A Tudor 0.71µM
Cc1cc(C)c(C)c(S(=O)(=O)N2CCC(C(=O)N3CCCCCCC3)CC2)c1C	none
Oc1cccc2ccc(N3CCOCC3)nc12	G9a block inconclusive
O=[S@]1Oc2ccccc2-c2ccccc21	PLK1 PBD block 2.1µM (no result: Sfp PPTase inh, BAZ2B inh, G9a block)
COc1ccccc1C(=O)NC(=O)COC(=O)CCS(=O)(=O)c1ccc(C)cc1	none (no result: Sfp PPTase inh)

From PubChem
